Screening data from PubChem BioAssay.
NPC1 prom act = NPC1 promoter activation. Huh7 NPC1 promoter luciferase reporter, 24 h. Potency, µM (highest dose often 9.22 µM), actives largely listed as activators. 2.4% of 320,000 active; further: nearly all actives have a fitted effect of over 60% in size
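In 1536-well qHTS, Huh7 cells harboring an NPC1 promoter–luciferase construct received compound for 24 h; activation was quantified by luminescence following luciferase reagent addition.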
Rab9 prom act = activates the Rab9 promoter. Potency, µM (titrated, usually from 9.22 µM), actives largely listed as activators. 2.8% of 320,000 active. AID 485297. Huh7 Rab9 promoter-luciferase reporter, luminescence, 24 h; further: nearly all actives have a fitted effect of over 60% in size
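Luminescence from Amplite-detected luciferase (10 minutes, ambient) reports Rab9 promoter activation. Before that, stable Rab9-luciferase Huh7 cells (1500/well, reduced-serum OP-MEM I plus 10% FBS) were exposed to compound for 24 hours at 37C.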
SMN2 splice up = enhancers of SMN2 splice variant expression. AID 1458. Potency, µM (doses to about 46.1 µM), actives largely listed as activators. HEK293 SMN2-luciferase splicing reporter, luminescence, 30-36 h. 2.8% of 210,000 active; further: nearly all actives have a fitted effect of over 55% in size
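HEK293 cells carry an SMN2 […]–luciferase reporter in which exon 7 inclusion puts luciferase in frame. Cells were plated 10-12 h before compound addition, then incubated 30-36 h at 37C. ONE-Glo luminescence was read; sodium butyrate at 4.5 mM final served as control.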
FLuc counter = firefly luciferase modulation, counter-screen for miR-21 project; P08659; purified FLuc, Km substrates, luminescence inhibition; Potency, µM (highest dose often 57.5 µM), actives largely listed as inhibitors; 6.9% of 360,000 active; AID 588342; further: nearly all actives have a fitted effect of over 55% in size
Target sequence (P08659 whole entry, looked up): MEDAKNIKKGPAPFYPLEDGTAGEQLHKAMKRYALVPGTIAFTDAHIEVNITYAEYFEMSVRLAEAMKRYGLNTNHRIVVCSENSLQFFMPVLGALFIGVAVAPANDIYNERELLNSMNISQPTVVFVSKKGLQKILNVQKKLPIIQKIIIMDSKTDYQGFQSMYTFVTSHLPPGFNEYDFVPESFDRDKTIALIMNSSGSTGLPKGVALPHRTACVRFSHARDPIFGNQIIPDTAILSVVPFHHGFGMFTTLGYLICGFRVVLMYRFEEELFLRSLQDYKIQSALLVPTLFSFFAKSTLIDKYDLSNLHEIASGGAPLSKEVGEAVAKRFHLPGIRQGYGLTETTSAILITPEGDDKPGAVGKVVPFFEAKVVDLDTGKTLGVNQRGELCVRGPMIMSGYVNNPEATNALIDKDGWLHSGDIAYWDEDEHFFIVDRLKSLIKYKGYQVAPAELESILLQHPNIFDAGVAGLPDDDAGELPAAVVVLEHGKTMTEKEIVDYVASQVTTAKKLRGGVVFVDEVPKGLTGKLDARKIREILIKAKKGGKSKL
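Biochemical qHTS of compounds, final roughly 60 µM downward over six points, against 10 nM purified firefly luciferase using Km concentrations of substrates (10 uM D-luciferin, 10 uM ATP) in Tris acetate pH 7.5 buffer; luminescence output.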
ELG1 genotoxic = genotoxicity induction in ELG1-luciferase HEK293T cells; HEK293T ELG1-luciferase reporter, luminescence, 16 h; Potency, µM (doses to about 46 µM), usual class: activators; 1.3% of 330,000 active; AID 504466; further: nearly all actives have a fitted effect of over 60% in size
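DMSO vehicle served as control against compound-treated ELG1-luciferase HEK293T cells; exposure lasted 16 hr at 37 °C and 5% CO2, followed by ONE-Glo luminescence detection after 30 min.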
Luc counter = blocks Kinase-Glo luciferase, a counter-screen artifact. Q27757. Kinase-Glo luciferase, ATP luminescence, 8 min. Potency, µM (top dose mostly 38.3 µM), most hits filed as inhibitors. 0.28% of 200,000 active; further: nearly all actives have a fitted effect of over 60% in size
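Kinase-Glo luciferase light output from ATP and luciferin was measured with 10 uM ATP, within the enzyme's linear range. Buffer: 50 mM imidazole pH 7.2, 50 mM KCl, 7 mM MgCl2, 0.01% Tween 20, 0.05% BSA; luminescence read after 8 min at ambient temperature.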
Numbers stand for hits; [ ] = dose if it differs, or a comment. Shown are actives, neighbours in structure and some others; about 7.4% of the full set was active somewhere. The call rests on the fitted dose curve; in most records, active means well fitted curve in the direction sought with a large enough effect; inconclusive means small, poorly fitted or top-dose-only effect, or another doubt; inactive means no such curve, though single readings can be large; an effect the other way counts as inactive or inconclusive.

`COc1ccc2cc(-c3cn4c(n3)sc3cc(F)ccc34)c(=O)oc2c1` gave FLuc counter 9.53µM.
`CC(=O)Oc1ccc(/C=C2/C(=O)N(c3ccccc3)N=C2C)cc1` gave NPC1 prom act inactive, Rab9 prom act inactive, FLuc counter 24µM and ELG1 genotoxic inactive.
For CC(=O)Nc1ccc(C(=O)CSc2nnc3ccc4ccccc4n23)cc1 the results were FLuc counter inactive.
O=C(/C=C\c1ccco1)NC(=S)Nc1ccccc1O was read as NPC1 prom act inconclusive, Rab9 prom act 3.2µM, FLuc counter inconclusive and ELG1 genotoxic inactive.
Screening Cc1nc(N2CCC(C)CC2)c2c(C)c(C(=O)Nc3ccccc3C(F)(F)F)sc2n1 returned NPC1 prom act inactive, Rab9 prom act inactive, SMN2 splice up inactive, FLuc counter inactive, ELG1 genotoxic inactive and Luc counter inactive.
For O=C(c1cc(-c2ccc(Cl)cc2Cl)on1)N1CCCCCC1 the results were NPC1 prom act 0.71µM, Rab9 prom act 0.71µM, FLuc counter 1.2µM and ELG1 genotoxic 4.6µM.
`COc1ccccc1NC(=O)CSc1nnc(-c2ccc(C)cc2)o1` gave NPC1 prom act 1.58µM, Rab9 prom act 1.26µM, SMN2 splice up 2.51µM, FLuc counter inactive, ELG1 genotoxic inconclusive and Luc counter inactive.
`CC(=O)Nc1ccc(NC(=O)c2csnn2)cc1` gave FLuc counter inactive.
`COc1ccc(/C=N/NC(=O)c2ccc3nc[nH]c3c2)cc1` gave NPC1 prom act inactive, Rab9 prom act inactive, FLuc counter 21µM and ELG1 genotoxic inactive.
Screening CN(C)S(=O)(=O)c1cccc(NC(=S)N/N=C/c2ccc(O)c(O)c2O)c1 returned NPC1 prom act inactive, Rab9 prom act inactive, FLuc counter 13µM and ELG1 genotoxic inactive.
`Cc1nnc(SCc2cccc3ccccc23)s1` gave NPC1 prom act inconclusive, Rab9 prom act inconclusive, FLuc counter 23.9µM and ELG1 genotoxic inconclusive.
Screening N#C/C(=N\Nc1ccc([N+](=O)[O-])cc1)C(N)=S returned NPC1 prom act inactive, Rab9 prom act inactive, FLuc counter 17µM and ELG1 genotoxic inactive.
`Brc1cccc(OCCCCn2cncn2)c1` gave NPC1 prom act inactive, Rab9 prom act inactive, FLuc counter inactive and ELG1 genotoxic inactive.
CCOc1ccccc1CNC(=O)c1ccc(Cn2c(SCc3ccccc3)nc3cccnc32)cc1 was read as SMN2 splice up inactive and FLuc counter 2.69µM.
Screening CC(C)(C)OC(=O)COc1ccc(/C=N/NC(=O)CN2CCCCC2)cc1 returned NPC1 prom act 1.6µM, Rab9 prom act 1.1µM, FLuc counter inactive and ELG1 genotoxic inconclusive.
`COc1ccc(Br)cc1CNC(=O)CCCn1c(=O)c2cccn2c2cccnc21` gave FLuc counter inactive.
For Cc1ccc(N2CCn3c2nc2c3c(=O)n(CCCc3ccccc3)c(=O)n2C)cc1C the results were FLuc counter inactive.
`COc1cccc(-c2cc(C(F)(F)F)n3nc(C)c(-c4ccccc4)c3n2)c1` gave SMN2 splice up inactive and FLuc counter inactive.
For COc1ccc(C(=O)N2CCN(C(=O)COc3ccc(C)cc3)CC2)cc1OC the results were SMN2 splice up inactive and FLuc counter 15.1µM.
For CCOC(=O)c1ccc(NC(=O)COC(=O)c2cccc(Oc3ccccc3)c2)cc1 the results were NPC1 prom act inactive, Rab9 prom act inactive, SMN2 splice up inactive, FLuc counter inactive, ELG1 genotoxic inactive and Luc counter inactive.
For CCN1CCN(S(=O)(=O)c2ccc(Cl)c(C(=O)NC3CC3)c2)CC1 the results were NPC1 prom act inactive, Rab9 prom act inactive, FLuc counter inactive and ELG1 genotoxic inactive.
For CC(NC(=O)C1CCN(C(=O)c2ccc(-n3ccc4ccccc43)s2)CC1)c1ccccc1 (stereo not drawn) the results were FLuc counter 13µM.
For CCC(C)[C@@H](CN)NCC1(c2ccccc2)CC1 (stereo partly drawn) the results were NPC1 prom act inactive, Rab9 prom act inactive, FLuc counter inactive and ELG1 genotoxic inactive.
For Clc1ccccc1Nc1nc2ccccc2o1 the results were NPC1 prom act inconclusive, Rab9 prom act 0.79µM, FLuc counter 1.7µM and ELG1 genotoxic inconclusive.
For CC1CCCCC1NC(=S)Nc1ccc(SC(F)F)cc1 (stereo not drawn) the results were NPC1 prom act inactive, Rab9 prom act inactive, SMN2 splice up inconclusive, FLuc counter 21µM, ELG1 genotoxic inactive and Luc counter inactive.
`Cc1nnc(NN2CCOCC2)[nH]c1=O` gave NPC1 prom act inactive, Rab9 prom act inactive, SMN2 splice up inactive, FLuc counter inactive, ELG1 genotoxic inactive and Luc counter inactive.
O=C(NCC(=O)N1CCN(C(=O)c2ccco2)CC1)c1ccc(Br)cc1 was read as NPC1 prom act inactive, Rab9 prom act inactive, FLuc counter inactive and ELG1 genotoxic inactive.
`COc1ccc(/C=C/c2cc(C(F)(F)F)on2)cc1` gave NPC1 prom act inactive, Rab9 prom act inactive, FLuc counter 6µM and ELG1 genotoxic inactive.
Screening O=C(CSc1nncc2ccccc12)Nc1cccc(C(=O)O)c1 returned NPC1 prom act inactive, Rab9 prom act inactive, FLuc counter 10.7µM and ELG1 genotoxic inconclusive.
CN1C(=O)CC(c2ccco2)Sc2ccccc21 (stereo not drawn) was read as NPC1 prom act inactive, Rab9 prom act inactive, SMN2 splice up inconclusive, FLuc counter inactive, ELG1 genotoxic inconclusive and Luc counter inactive.
Screening CCC1=C(c2ccc(C)cc2)S(=O)(=O)N=C1N1CCC(C(=O)Nc2ccccc2F)CC1 returned FLuc counter inactive.
